# In paper PMC5540273 (PLoS ONE, 2017):
# Assays:
# Conditions in all cases: concentration: 1 μM, replicates: in singlicate; n = 1
# EPHB3 = system: EPHB3
# EPHB4 = system: EPHB4
# EPHB6 = system: EPHB6
# ERBB2 = system: ERBB2
# ERBB3 = system: ERBB3
# ERBB4 = system: ERBB4
# ERK1 = system: T1, ERK1
# T1 construct: gene MAPK3
# ERK2 = system: T2, ERK2
# T2 construct: gene MAPK1
# ERK3 = system: T3, ERK3
# T3 construct: gene MAPK6
# ERK4 = system: T4, ERK4
# T4 construct: gene MAPK4
# ERK5 = system: T5, ERK5
# T5 construct: gene MAPK7
# ERK8 = system: T6, ERK8
# T6 construct: gene MAPK15
# ERN1 = system: ERN1
# FAK = system: T7, FAK
# T7 construct: gene PTK2
# FER = system: FER
# FES = system: FES
# FGFR1 = system: FGFR1
# FGFR2 = system: FGFR2
# FGFR3 = system: FGFR3
# FGFR4 = system: FGFR4
# 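Note: KINOMEscan kinase panel screen.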
Structure (SMILES),%Inh (EPHB3) [%],%Inh (EPHB4) [%],%Inh (EPHB6) [%],%Inh (ERBB2) [%],%Inh (ERBB3) [%],%Inh (ERBB4) [%],%Inh (ERK1) [%],%Inh (ERK2) [%],%Inh (ERK3) [%],%Inh (ERK4) [%],%Inh (ERK5) [%],%Inh (ERK8) [%],%Inh (ERN1) [%],%Inh (FAK) [%],%Inh (FER) [%],%Inh (FES) [%],%Inh (FGFR1) [%],%Inh (FGFR2) [%],%Inh (FGFR3) [%],%Inh (FGFR4) [%]
COc1cccc(-n2cnc3c(N)ncnc32)c1 [SKF-97416],0,0,28,31,46,1,0,0,5,0,0,8,43,4,0,4,7,0,0,0
Cl.NS(=O)(=O)c1cccc(Nc2cc(-c3ccc(F)cc3)n[nH]2)c1 [GW824645],0,0,0,4,17,0,0,0,0,0,0,3,21,0,41,0,0,0,0,0
O=C(Nc1n[nH]c2cc(-c3ccccc3F)ccc12)C1CC1 [SB-733371],0,5,0,0,0,18,0,0,0,0,16,43,0,0,0,1,1,0,0,0
Cc1nnc(-c2ccc3ncn(-c4ccc(S(C)=O)cc4)c3c2)o1 (stereo not shown),35,6,3,29,0,11,0,26,0,15,3,6,18,1,5,20,1,14,9,12
COC(=O)c1c(-c2ccccc2)c2cc(C)ccc2c(=O)n1Cc1ccccc1,45,1,0,5,0,0,0,9,0,0,0,0,0,0,0,0,0,0,0,0
